Data reported in PubChem BioAssay AID1851 (National Center for Advancing Translational Sciences (NCATS), 2009).
“And” between values parts separate entries of the source, which are not always exact repeats. Identical values can stand only once. Hit rate of the full screen: of about 16,000 compounds, about 4,000 (25%) were called active. Not shown: some 26% with an inconclusive outcome. Only a sample is shown. Unmarked numbers belong to inactive results. Calls follow the shape of the dose curve; as a rule, active = well fitted curve in the direction sought with a large enough effect; inconclusive = small, poorly fitted or top-dose-only effect, or effect the other way; inactive = no such curve, though single readings can be large or run the other way.

Molecular target: Cytochrome P450 2C9 (Homo sapiens) (UniProt P11712)
Assay: Cytochrome panel assay with activity outcomes
Details: recombinant CYP, pro-luciferin dealkylation, luminescence, p450-cyp2c9; series mostly up to 57.1 µM
% is scaled to controls: 0 for no effect and ±100 for the full control effect.

Chain of Cytochrome P450 2C9 (Homo sapiens) (P11712 whole entry, looked up): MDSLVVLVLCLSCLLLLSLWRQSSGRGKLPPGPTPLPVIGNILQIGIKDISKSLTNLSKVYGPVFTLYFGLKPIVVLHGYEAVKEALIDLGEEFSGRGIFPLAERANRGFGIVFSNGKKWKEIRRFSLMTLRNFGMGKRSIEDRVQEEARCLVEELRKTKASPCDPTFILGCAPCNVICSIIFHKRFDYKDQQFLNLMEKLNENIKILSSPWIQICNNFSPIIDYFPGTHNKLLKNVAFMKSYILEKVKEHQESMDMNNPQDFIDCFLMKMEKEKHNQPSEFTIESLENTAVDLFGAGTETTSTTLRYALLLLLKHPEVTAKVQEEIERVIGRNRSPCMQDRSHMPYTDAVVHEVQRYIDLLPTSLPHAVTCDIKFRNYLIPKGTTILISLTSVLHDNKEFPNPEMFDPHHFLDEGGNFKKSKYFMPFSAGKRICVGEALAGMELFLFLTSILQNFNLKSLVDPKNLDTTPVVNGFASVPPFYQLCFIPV

| SMILES | activity, negative = inhibition | AC50 |
| --- | --- | --- |
| N#Cc1ccc(OC(=O)c2ccc(N=C(N)N)cc2)cc1 | 12.7% [at 11.4 µM] |  |
| Nc1ncncc1-c1ccc([N+](=O)[O-])cc1 |  | inactive |
| C=CCSc1nc2c(sc3nc(C)cc(C)c32)c(=O)[nH]1 |  | 7.94 µM (active) |
| Nc1ccc(S(=O)(=O)NCCS(=O)(=O)O)cc1 | 9.74% [at 11.4 µM] |  |
| CN(C)c1ccc(NC(=O)CSc2nc(N)c(C(=O)Nc3ccc(N(C)C)cc3)s2)cc1 |  | 2.82 µM (active) |
| Cc1ccccc1CSc1nccn1-c1ccccc1 |  | 7.08 µM (active) |
| CSCCC(NC=C1C(=O)OC(C)(C)OC1=O)C(=O)O (stereo not drawn) |  | inactive |
| CN(C)C(=O)c1ccc(-c2nc(NCc3ccccc3)c3ccccc3n2)cc1 | -4.46% [at 2.29 µM] |  |
| O=C(c1csnn1)N1CCC2(CC1)CN(c1ccccn1)C2 |  | inactive |
| CCCNC(=O)OC[C@@H]1O[C@H](CCON=C(C)C)C=C[C@@H]1Oc1ccc(OC)cc1 | 2.96% [at 11.4 µM] |  |
| Cn1cnc([N+](=O)[O-])c1SCC(=O)O | 4.52% [at 11.4 µM] |  |
| CC(C)(C)c1cc2cccnc2n1Cc1cccc(F)c1 |  | inactive |
| CCc1ccc(-c2ccc(C(=O)C(F)(F)F)[nH]2)cc1 |  | inactive |
| COCC(=O)N1CCC2(CCCN(Cc3ccccc3)C2)CC1 |  | inactive |
| CO[C@H]1COC(=O)CCC[C@@H](C)[C@H](OC)COC(=O)[C@@H](C)NC(=O)C/C=C\[C@@H]1C | -11.7% [at 11.4 µM] |  |
| CCNc1ncc2nc(-c3ccc(Cl)cc3)c(=O)n(C[C@H]3CCCO3)c2n1 |  | inactive |
| CCCC[C@H](CC)CN1CN(C[C@@H](CC)CCCC)CC(C)(N)C1 | -3.68% [at 25.6 µM] |  |
| COc1cc(/C=C\C(=O)N2CCC=CC2=O)cc(OC)c1OC | 17.9% [at 25.6 µM] |  |
| N#C/C(=C\c1ccc(O)c(O)c1)C(=O)OCCc1cccs1 |  | 15.8 µM (active) |
| COCCn1c(=O)c(-c2cn(C)c3ccccc23)nc2cnc(OCc3ccccc3)nc21 |  | inactive |
| O=C1Nc2ccccc2C1=Nc1ccc(S(=O)(=O)Nc2nccs2)cc1 | 8.43% [at 11.4 µM] |  |
| C[C@@H]1C[C@H]2[C@H]3C[C@@H](F)C4=CC(=O)C=C[C@]4(C)[C@@]3(Cl)[C@@H](O)C[C@@]2(C)[C@@H]1C(=O)COC(=O)C(C)(C)C | 6.05% [at 25.6 µM] |  |
| COC(=O)[C@H]1C[C@@H]1[C@H](NC(=O)OCc1ccccc1)c1ccccc1 |  | 15.8 µM (active) |
| CC1(C)C(=O)C(c2ccccc2)=C2CN3C(=O)N(CCc4ccccc4)C(=O)C3(Cc3ccc(C(F)(F)F)cc3)C=C21 (stereo not drawn) |  | inactive |

| SMILES | activity, negative = inhibition | AC50 |
| --- | --- | --- |
| CSCC[C@@H]1NC(=O)C/C=C\[C@@H](C)COC(=O)[C@@H](C)COC1=O | 14.5% [at 11.4 µM] |  |
| CO[C@H]1COC(=O)C/C=C\[C@H](C)COC(=O)[C@@H](OCc2ccccc2)/C=C\[C@@H]1C | -4.97% [at 11.4 µM] |  |
| O=C(c1cccc(F)c1)N1CCC2(CC1)CCN(c1cccc(-c3ccccc3)c1)CC2 |  | inactive |
| COC(=O)c1ccc(N2CCN(c3ccccc3)CC2)c(NC(=O)C2CC2)c1 |  | inactive |
| O=C(c1ccco1)N1CCC2(CC1)CN(Cc1cc(C(F)(F)F)cc(C(F)(F)F)c1)C2 |  | inactive |
| O=c1n(CCCN2CCN(c3cccc(Cl)c3)CC2)nc2ccccn12 |  | inactive |
| CC1(C)C2([N+](=O)[O-])CN3CC1([N+](=O)[O-])CN(C2)C31CCCC1 |  | inactive |
| CCC(Sc1nc2cc3c(cc2c(=O)n1Cc1ccco1)OCO3)C(=O)Nc1ccccc1OC (stereo not drawn) |  | 0.631 µM (active) |
| Cc1cc(NC(=O)CSc2nc3ccccc3c(=O)n2CCCC(=O)NCc2ccco2)n[nH]1 |  | 4.47 µM (active) |
| O=C(c1cc(C(F)(F)F)cc(C(F)(F)F)c1)N1CCC2(CC1)CN(c1ccccn1)C2 |  | inactive |
| Nc1ccccc1C#Cc1ccccc1 |  | 7.94 µM (active) and 14.1 µM (active) |
| Cc1cc(NC(=O)c2ccccc2Cl)no1 |  | inactive |
| Cc1cc(C(=O)N[C@@H](c2ccccc2)[C@]2(C)C[C@H]2[C@@H](C)C(=O)Nc2ccc3ccccc3c2)n(C)n1 |  | 3.98 µM (active) |
| CC(C)C12CN3CC(C(C)C)(CN(C1)C3c1ccco1)C2=O (stereo not drawn) |  | inactive |
| CCCc1nnc(SCC(=O)N2CCCCC2)n1CC1CCCO1 (stereo not drawn) |  | inactive |
| CCOC(=O)C1=C(C)N=C2SC(C(=O)OC)=CC(=O)N2C1c1ccc(F)cc1 (stereo not drawn) |  | 7.08 µM (active) |
| CN(C)c1ccc(-c2cncnc2N(C)Cc2ccco2)cc1 | -17.3% [at 2.29 µM] |  |
| NC(=O)CNCCC(c1ccccc1)c1ccccc1 |  | inactive |
| O=C(c1cccc(F)c1)N1CCC2(CC1)CCN(c1ccc(-c3ccccc3)cc1)CC2 |  | inactive |
| Cc1ccc(C(CC(N)=O)c2ccco2)cc1 (stereo not drawn) |  | inactive |
| COCCn1c(=O)c(-c2ccccc2)nc2cnc(N(C)C)nc21 |  | 20 µM (active) |
| CCC(Sc1nc2cc3c(cc2c(=O)n1Cc1ccco1)OCO3)C(=O)Nc1cccc(OC)c1 (stereo not drawn) |  | 2 µM (active) |
| c1ccc(-c2cccc(N3CCC4(CCNCC4)CC3)c2)cc1 |  | inactive |
| COc1cc(OC)c(NC(=S)Nc2cccc(C(C)=O)c2)cc1Cl |  | 5.01 µM (active) |

| SMILES | activity, negative = inhibition | AC50 |
| --- | --- | --- |
| N#Cc1cccc(-c2ccc3ncnc(NC4CCNCC4)c3c2)c1 | 10.5% [at 2.29 µM] |  |
| CCc1cccc(NC(=O)CN(C)S(=O)(=O)c2cnc[nH]2)c1 |  | 0.631 µM (active) |
| COc1ccc(-n2c(=O)c(-c3cn(C)c4ccccc34)nc3cnc(OC)nc32)cc1 |  | inactive |
| N#Cc1cccc(-c2nc(N3CCNCC3)c3ccccc3n2)c1 | 11.8% [at 2.29 µM] |  |
| C[C@@H](CN(C)C)CN1c2ccccc2CCc2ccccc21 |  | inactive |
| CN1CCN(c2ncc3nc(-c4ccccc4)c(=O)n(Cc4cccs4)c3n2)CC1 |  | inactive |
| CC1CCC(NC(=O)CC(C)(C)Cc2nc3ccccc3c(=O)[nH]2)CC1 (stereo not drawn) |  | 3.55 µM (active) |
| Cc1onc(C(=O)/C=C/N(C)C)c1C(=O)Nc1nccs1 |  | inactive |
| N[C@]1(C(=O)O)CCc2cc(P(=O)(O)O)ccc21 |  | inactive |
| COc1cccc(CSc2nnc(C(F)(F)F)n2Cc2ccc(F)cc2)c1 |  | 11.2 µM (active) |
| COc1ccc(NC(=S)Nc2ccccc2)cc1 | -15.3% [at 11.4 µM] |  |
| CCCC(=O)Nc1cc(-c2cn3cccnc3n2)ccc1OC |  | inactive |
| CC1CCN(c2ccccc2NC(=S)NC(=O)c2cccs2)CC1 |  | 5.01 µM (active) |
| O=[N+]([O-])c1cc(/C=N/N2CCN(C3c4ccccc4-c4ccccc43)CC2)ccc1Cl |  | inactive |
| CCN1CCC[C@H]1CNC(=O)c1c(OC)ccc(Br)c1OC |  | inactive |
| CN1CC[C@@]2(CCCN(C(=O)c3cc(C(F)(F)F)cc(C(F)(F)F)c3)C2)C1 |  | inactive |
| Cc1ccc(SCCNC(=O)c2ccccc2)cc1 |  | 17.8 µM (active) |
| O=c1nc(N2CCOCC2)ccn1-c1nc(-c2ccccc2)oc1-c1ccccc1 |  | 4.47 µM (active) |
| Cc1nn(C)cc1C(C(=O)NC1CCCCC1)N(C(=O)Cc1cccs1)c1ccc(C(C)C)cc1 (stereo not drawn) |  | 25.1 µM (active) |
| O=C(O)/C(=C/c1c(C(=O)O)[nH]c2cc(Cl)cc(Cl)c12)c1ccccc1 |  | inactive |
| c1ccc(-c2nc(-c3cccs3)[nH]c2-c2ccccc2)cc1 |  | 6.31 µM (active) |
| COC(=O)[C@@]1(Cc2ccc(OC)cc2)[C@H]2c3cc(C(=O)N(C)C)[nH]c3C[C@H]2CN1C(=O)c1ccccc1 |  | 3.98 µM (active) |
| CC(Oc1ccc(O)cc1)(P(=O)(O)O)P(=O)(O)O |  | inactive |
| CN(Cc1ccco1)c1ncncc1-c1ccccc1C(F)(F)F | -7.74% [at 2.29 µM] |  |

| SMILES | activity, negative = inhibition | AC50 |
| --- | --- | --- |
| O=C(O)[C@@H]1CCCN1 | 1.2% [at 11.4 µM] |  |
| O=C(O)C[n+]1ccccc1 | 6.61% [at 11.4 µM] |  |
| Cc1sc(NC(=O)C2C3CCC(O3)C2C(=O)O)c(C(=O)OC(C)C)c1-c1ccc(Cl)cc1 (stereo not drawn) |  | 14.1 µM (active) |
| O=C(O)[C@H]1CN(CCCP(=O)(O)O)CCN1 |  | inactive |
| CC(C)[C@H](Sc1nc(N)nc2nc[nH]c12)C(=O)O | 12.2% [at 11.4 µM] |  |
| C[C@H](C(=O)O)c1cccc(Oc2ccccc2)c1 | -0.647% [at 25.6 µM] |  |
| C[C@@H](C(=O)Nc1ccc2ccccc2c1)[C@H]1C[C@]1(C)[C@H](NP(=O)(c1ccccc1)c1ccccc1)c1ccccc1 |  | 3.16 µM (active) |
| CNCCc1ccccn1 |  | inactive |
| COc1cccc(Nc2ncc3nc(-c4cccs4)c(=O)n(CCC#N)c3n2)c1 |  | inactive |
| Cc1ccc(Oc2ccccc2/C=C2\SC(=O)N(C)C2=O)cc1 |  | 10 µM (active) |
| Cc1cc(O)c(C(C)C)cc1C1(c2cc(C(C)C)c(O)cc2C)OC(=O)c2ccccc21 |  | 0.316 µM (active) |
| COC(=O)CSc1nnc(-c2ccccc2OC)n1-c1ccc(C)cc1 |  | inactive |
| CC[C@H](NC(=O)c1c(C)c(-c2ccccc2)nc2ccccc12)c1ccccc1 |  | inactive |
| O=C(Nc1cccc(C(F)(F)F)c1)N(Cc1ccc(Cl)cc1)CC(O)C(F)(F)F (stereo not drawn) |  | 8.91 µM (active) |
| Cc1ccc(/C=C2\SC(=S)N(CCCC(=O)Nc3ccccn3)C2=O)cc1 |  | 5.01 µM (active) |
| N#CC(c1ccccn1)(c1ncc(C(F)(F)F)cc1Cl)N1CCOCC1 (stereo not drawn) |  | inactive |
| O=C(c1ccco1)N1CCC2(CC1)CCN(c1ccccc1)CC2 |  | inactive |
| CCC(Sc1nc(=O)cc(N)n1CCc1ccccc1)C(=O)Nc1ccccc1C#N (stereo not drawn) |  | 2.51 µM (active) |
| NC(=O)CNC(=O)[C@@H]1CC2(CC(c3ccccc3)=NO2)CN1C(=O)c1ccc(Br)cc1 (stereo partly drawn) |  | inactive |
| O=C(CSCc1ccccc1)Nc1ccc(S(=O)(=O)N2CCOCC2)cc1 |  | 10 µM (active) |
| COc1ccc(/C=N/NC(=O)C2CCN(c3ncc(C(F)(F)F)cc3Cl)CC2)cc1 |  | inactive |
